# Laboratory results as given in ChEMBL document CHEMBL4513216, “Probing the Open Global Health Chemical Diversity Library for Multistage-Active Starting Points for Next-Generation Antimalarials” (ACS Infect Dis, 2020).
# Among all 68,000 compounds or so, about 2,700 (4%) showed an effect of 50% or more. The entries come from a sample that favours strong results as a whole.
# System: Plasmodium berghei
# Assay: Screen against P. berghei liver stage (PbLuc), transformed with Luciferase, at 2uM
# Type: functional, HepG2
# Conditions: tested at 2 uM
row,Structure (SMILES),INHIBITION
1,COC(=O)C(NC(=O)COC1CCCCC1)c1ccccc1 (centres undefined),54.52%
2,CCOc1ccccc1C(=O)N1CCCC1c1ncc2c(n1)CCNC2 (centres undefined),-2.7%
3,OCc1c(Cl)ncn1-c1ccc(F)cc1,22.43%
4,Cc1noc(C)c1-c1cncc(C2CCCN2Cc2ccncc2)n1 (centres undefined),27.8%
5,CN1CCCCC[C@@H]2[C@@H]1[C@H](c1ccccc1)CN2C(=O)c1cccnc1,31.28%
6,COCCN1CCN(C(=O)C(c2cccc(F)c2)N(C)C)CC1 (centres undefined),48.21%
7,c1ccc(-c2noc(C3CCN(CCCn4cncn4)CC3)n2)cc1,57.75%
8,CCOc1ccc2[nH]c(=O)c(CN3CCCC3c3ccccn3)cc2c1 (centres undefined),-97.01%
9,O=C(c1cccs1)N1CCC(n2nc(-c3ccco3)ccc2=O)CC1,38.1%
10,O=C(NC1CCc2[nH]c(=O)ccc2C1)C1CCOCC1 (centres undefined),0.79%
11,COc1ccc(C[C@H]2CN(Cc3ccoc3)CC[C@H]2OC)cc1,10.71%
12,c1cncc(-c2noc(CN3CCCC3Cn3cccn3)n2)c1 (centres undefined),5.59%
13,Cc1noc(C)c1C(=O)N1Cc2ncn(C)c2C(COCC(C)C)C1 (centres undefined),25.92%
14,C[C@H](O)CNc1cc(-c2ccccc2)ncn1,59.56%
15,Cc1nccn1-c1ccccc1CNC(=O)c1cn(CCN)nn1,-27.6%
16,c1csc(CN2CCOCC3(CCN(C4CCOCC4)C3)C2)n1 (centres undefined),2.71%
17,Cc1cccc(-c2ncc(CNC(C)Cc3ccncc3)cn2)c1 (centres undefined),24.23%
18,N#CCCN(Cc1cccnc1)C(=O)c1ccc(OCC2CC2)cc1,56.89%
19,CC(C)CN1CCC2(COCc3cnc(-c4ccccc4)nc32)C1 (centres undefined),5.22%
20,O=C(CC1C=CCC1)N1CCc2ncnc(NCc3ccon3)c2CC1 (centres undefined),42.26%
21,CCn1cncc1-c1nc2c([nH]1)CC(C)(C)CNC2=O,50.61%
22,Cc1cc(C(=O)NC2CCCCNC2=O)c(=O)[nH]c1C (centres undefined),52.08%
23,Cc1cc(C)nc(NCCCC(=O)NCCn2ccc3ccccc32)n1,-12.76%
24,CC(C)CC(=O)N1C[C@@H]2CCN(c3cnccn3)C[C@@H]2C1,20.51%
25,COCCN1CCCC1c1ccnc(-c2ccccc2)n1 (centres undefined),14.3%
26,c1c(CN2CCCCC2)nc2n1CCNC2,60%
27,CCOc1cccc(CCNC(=O)Cc2ccccc2O)n1,76.82%

row,Structure (SMILES),INHIBITION
1,Cn1cc(N2CC3(CCN(Cc4ccccc4)CC3)OCC2=O)cn1,33.97%
2,NC(=O)N1CCc2ncc(CNC(=O)CC3CC3)n2CC1,25.08%
3,O=C(NCCc1ccccc1)N1CCC(C2OCCO2)CC1,5.92%
4,NC1CCc2nc(-c3ccncc3)nc(Nc3cccc(F)c3)c2C1 (centres undefined),-23.54%
5,O=C(O)C(c1ccc2c(c1)OCO2)N1CCCCCC1 (centres undefined),59.48%
6,COc1cc(C)c(NC(=O)CCn2cccc2)cc1OC,30.42%
7,COCc1cccc(C(=O)N2CCCN(C(=O)OCC(C)C)CC2)c1,29.19%
8,CN(C)c1nccc(N2CCO[C@H]3CN(Cc4nccn4C)C[C@H]32)n1,11.6%
9,CN(Cc1cccc(Cl)c1)S(=O)(=O)N1CCOCC1,50.74%
10,COc1cccc(Cn2cc(C3=CCN(CC(=O)N(C)C)CC3)cn2)c1,57.41%
11,NS(=O)(=O)N1CCc2ccc(NC(=O)CC(F)(F)F)cc21,6.91%
12,Cc1ccccc1CCC1CCCN(Cc2nnc(-c3ccco3)o2)C1 (centres undefined),55.7%
13,Cc1cc(C(=O)NCCCn2nccc2C2CC2)c(=O)[nH]c1C,49.45%
14,CSCCc1n[nH]c2c1CN(S(=O)(=O)c1c(C)nn(C)c1C)CC2,59.8%
15,COc1ccccc1-n1nc(CC(C)C)nc1Cc1nnc(N)s1,-28.44%
16,CNS(=O)(=O)Cc1cccc(CNc2ccc(C#N)cn2)c1,19.12%
17,Cc1cc(C)c(OCC(=O)NS(=O)(=O)c2c(C)noc2C)c(C)c1,5.72%
18,CNc1cncc(C2CCCN2S(=O)(=O)c2ccc(F)cc2)n1 (centres undefined),2.8%
19,Cc1ccc2c(c1)C(=O)NCC1(CCN(C(=O)c3cc(C)no3)CC1)O2,9.51%
20,CCOc1ccc(Oc2cc(N)ccn2)cc1,4%
21,Cc1cc(CN(C)C2CCCN(Cc3noc(C4CC4)n3)C2)no1 (centres undefined),28.65%
22,O=C(C1CCCC1)N1CC2(CCN(C3COC3)CC2)Cc2ccccc21,-3.1%
23,Cc1cnn(CC2CCCN2C(=O)CCc2ccncc2)c1 (centres undefined),-5.39%
24,COC(=O)c1cc(OCC2CCC2)cc(C(=O)N[C@@H]2CCCNC2)c1,-28.09%
25,O=C(c1cc(CC2(NC3CCCCC3)COC2)no1)N1CCCCC1,10.08%
26,O=C(NCCc1ccncc1)c1ccc(S(=O)(=O)NC2CCC2)cc1,28.85%
27,CN(C)CCN1CCN(C(=O)c2ccn(C)c(=O)c2)CC1,5.59%
